# Screens deposited in PubChem by The Scripps Research Institute Molecular Screening Center.
# PKA-R1A activ = PKA-R1A complex activation; activation, % at 11.4 µM; AID 504707; P00514+P68181; hit rate 0.083% among 340,000; PKA-R1A dissociation, Cy5-IP20 fluorescence polarization; scaled: DMSO 0%, 113 µM cGMP 100%;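 active = percent activation above the mean of all tested compounds plus 3 SD, cut at about 19% in these data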;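 also: higher means more PKAc released from R1A so a rise in polarization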
# PKA-R2B activ = activates the human PKA-R2B holoenzyme complex. hit rate 0.079% among 340,000. AID 504700. activation, % at 11.4 µM. PKA-R2B holoenzyme dissociation, Cy5-IP20 fluorescence polarization; R2B truncated from residue 108, S112A mutant; 0% DMSO only, 100% 113 µM cGMP;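 active = activation above a cutoff set at the mean over all compounds plus 3 SD, cut at about 18% in these data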;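 also: higher means more holoenzyme dissociation and a rise in polarization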
# Target sequence (P31323 whole entry, looked up, other chains not shown, the tested form may be a part): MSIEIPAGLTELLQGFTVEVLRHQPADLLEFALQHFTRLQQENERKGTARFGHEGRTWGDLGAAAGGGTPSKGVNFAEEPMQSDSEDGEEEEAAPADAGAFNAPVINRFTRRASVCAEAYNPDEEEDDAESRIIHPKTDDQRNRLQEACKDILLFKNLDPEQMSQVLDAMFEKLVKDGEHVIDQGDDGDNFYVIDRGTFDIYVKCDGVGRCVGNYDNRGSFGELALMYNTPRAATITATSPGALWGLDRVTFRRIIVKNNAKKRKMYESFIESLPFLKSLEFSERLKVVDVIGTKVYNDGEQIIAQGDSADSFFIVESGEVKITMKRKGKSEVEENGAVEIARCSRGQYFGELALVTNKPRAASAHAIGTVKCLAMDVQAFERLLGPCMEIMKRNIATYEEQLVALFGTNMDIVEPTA
# bovine MsrA act = activators of bovine methionine sulfoxide reductase A. purified bovine MsrA, absorbance read-out. activation, % at 10.6 µM. hit rate 0.3% among 360,000. AID 602163; in the data active = activation above about 7.5%;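 also: 0% = vehicle and 100% = reference activator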
# MsrA inhibitor = inhibits bovine methionine sulfoxide reductase A | purified bovine MsrA, absorbance read-out | inhibition, % at 15.5 µM | hit rate 0.75% among 360,000; in the data active = inhibition above about 4.5%;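 also: 0% = vehicle wells with enzyme and 100% = reference inhibitor wells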
# MsrA activ conf = bovine methionine sulfoxide reductase A activation confirmed; shares compounds with bovine MsrA act; purified bovine MsrA, absorbance read-out; activation, % at 10.6 µM; hit rate 12% among 1,000; in the data active = activation above about 4%;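 also: enzyme coupled to thioredoxin and thioredoxin reductase with NADPH; 0% = vehicle wells and 100% = reference activator wells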
# Active calls of the source: *; . = no result shown. An excerpt weighted towards active compounds, which were near 1.1% of everything screened.
SMILES,PKA-R1A activ,PKA-R2B activ,bovine MsrA act,MsrA inhibitor,MsrA activ conf
C=CCN1C=C(C(=O)OCC)C(=O)CC1,.,.,.,0.1,.
CCCN(C(=O)c1cn(CCC)c2ccccc12)c1ccc(Oc2cccnc2)cc1,.,.,.,0.5,.
COCc1cc(N2CCN(C(=O)OC(C)(C)C)C[C@@H]2C)ccc1Br,.,.,.,-1.2,.
S=C(NCCCN1CCOCC1)Nc1ccc(Cl)c(Cl)c1,1.2,2.0,13.8*,-0.8,-2.6
C/C(=N/Nc1ccccc1C(=O)O)c1cccs1,-3.1,4.3,16.0*,4.0,-3.0
COc1ccccc1NC(=O)COC(=O)c1ccc([N+](=O)[O-])s1,-2.9,-12.8,33.0*,2.2,18.4*
NNC(=O)c1oc2nc(-c3ccco3)cc(-c3ccco3)c2c1N,.,.,8.2*,2.3,-1.9
CC(=O)c1ccc(NC(=O)C2CC2c2ccccc2)cc1 (stereo unspecified),-5.6,8.3,10.0*,-0.3,-4.1
O=C(COC(=O)c1ccc([N+](=O)[O-])s1)NNC(=O)c1ccccc1,-6.9,1.9,22.4*,.,9.0*
CCOC(=O)CC(NC(=O)c1cccc2c1C(=O)N(Cc1cccnc1)C2)c1ccc(OCC)c(OC)c1 (stereo unspecified),-1.6,-3.9,8.6*,-1.1,3.3
COc1cccc(C(=O)N[C@H](C(=O)N2CCC[C@H]2C(=O)NCCc2ccccc2Cl)c2ccccc2)c1,.,.,.,-1.0,.
COc1ccc(N2CCN(C(c3nnnn3C3CCCC3)C(C)C)CC2)cc1 (stereo unspecified),-0.6,2.6,8.9*,-0.2,0.2
COc1ccc(-c2cc(NC(=O)Cc3c(C)[nH]c4ccccc34)ccc2Nc2cccnc2)cc1F,.,.,.,0.0,.
C=CCNC(=O)c1onc(CSc2ccccc2)c1C(=O)NCC=C,-1.4,3.9,-3.4,-0.3,.
Cc1nn(CC(=O)NCCCN2CCOCC2)c(C)c1[N+](=O)[O-],1.0,3.0,14.4*,0.7,2.6
O=C(COC(=O)c1ccc([N+](=O)[O-])s1)c1ccc[nH]1,0.0,-3.9,26.7*,1.4,9.5*
COC(=O)c1[nH]c2c(c1C)C(=O)CC(c1cc(OC)ccc1OC)C2 (stereo unspecified),7.7,1.4,9.9*,-0.8,-0.4
C[C@H]1CN([C@@H](C)CO)C(=O)c2c(c3ccccc3n2C)-c2ccccc2CO[C@H]1CN(C)C(=O)Nc1cccc(F)c1,.,.,.,0.1,.
COc1ccc(OC)c(S(=O)(=O)NCC2CCN(C(=O)C(=O)c3cccs3)CC2)c1,.,.,.,1.1,.
O=c1oc2ccccc2c(NCc2ccc(Cl)cc2)c1[N+](=O)[O-],-3.9,-2.7,-1.2,0.9,.
CCn1nc(C(=O)OCC(=O)Nc2ncc(Cl)c(C)c2Cl)c2ccccc2c1=O,3.6,-5.3,18.6*,1.1,0.0
CCCCN(C(=O)c1cc(Cl)nc2ccccc12)c1c(N)n(Cc2ccccc2)c(=O)[nH]c1=O,5.5,-10.0,11.5*,0.3,0.4
NS(=O)(=O)c1ccc(NC(=O)COC(=O)c2ccc([N+](=O)[O-])s2)cc1,-1.0,11.1,27.8*,2.0,12.0*
O=[N+]([O-])c1ccc(N2CCN(S(=O)(=O)c3ccccc3[N+](=O)[O-])CC2)cc1NCc1cccnc1,-18.2,-8.4,-2.7,2.2,.
O=C(CSc1nn(-c2ccccc2)c(=S)s1)Nn1cnnc1,-10.8,-0.2,-14.4,2.0,.
SMILES,PKA-R1A activ,PKA-R2B activ,bovine MsrA act,MsrA inhibitor,MsrA activ conf
Nc1ncnc2[nH]c(=S)[nH]c12,-0.9,-9.5,10.8*,0.0,0.8
COC(=O)c1cc2c(c3c4ccccc4n(S(=O)(=O)c4ccc(C)cc4)c13)C(=O)N(Cc1ccccc1)C2,.,.,.,0.6,.
CNc1ncnc2sc(-c3ccccc3)cc12,-9.1,-11.0,-4.7,4.0,.
N#Cc1ccc2sn(-c3ccccc3)c(=O)c2c1,-6.7,-2.8,12.3*,1.1,8.9*
O=C(/C=C/c1cccs1)Nc1nc(-c2ccccc2)cs1,-3.2,3.7,-6.2,0.7,.
O=C(NNC(=O)c1cc(S(=O)(=O)N2CCOCC2)ccc1Cl)c1ccc(F)cc1,4.6,8.0,-0.6,0.2,.
COc1cc(CC2COC(=O)C2Cc2ccc(O)c(OC)c2)ccc1O (stereo unspecified),.,.,.,-1.8,.
Cc1cc(C)c(NC(=O)COC(=O)c2ccc([N+](=O)[O-])s2)c(C)c1,-16.2,-9.3,-3.7,0.5,.
Cc1ccccc1-c1noc(CCC(=O)NCc2ccco2)n1,3.4,14.2,11.9*,-1.3,-2.3
NC(=S)NN=Cc1ccc(-c2ccc(S(=O)(=O)Nc3ncccn3)cc2)o1,-4.5,0.6,-6.7,3.2,.
O=C(NC12CC3CC(CC(C3)C1)C2)c1cnccn1,4.3,10.4,1.8,-0.2,.
COc1ccccc1CNC(=O)C(CCSC)NC(=O)C1CCC(C)CC1 (stereo unspecified),3.6,1.1,9.0*,0.5,0.9
Cc1ccccc1-c1ccc2c(c1)[C@@H]1C[C@H](N(C)C(=O)Nc3ccccc3)[C@H]([C@H](C)O)CN1CC2,.,.,.,1.1,.
CCOC(=O)N(C)c1c(CC)nc2c(OCc3cccc(Cl)c3)cccn12,.,.,9.2*,0.9,-3.1
O=C1Nc2c(Cl)cc(Cl)cc2C1=O,12.0,-3.8,11.1*,0.1,7.0*
O=C(Nc1scc(-c2ccccc2)c1C(=O)O)c1ccccc1Cl,-2.8,-5.2,-1.8,0.5,.
CC(C)NC(=O)OC[C@H]1O[C@H](C#Cc2ccc(C(C)(C)C)cc2)C=C[C@H]1O,.,.,.,0.9,.
CCCCCn1nnnc1-c1nc2cc(C)c(C)cc2[nH]c1=O,.,.,-1.2,-0.1,.
O=C(COC(=O)c1ccc([N+](=O)[O-])s1)NCc1ccc(F)cc1,-3.6,4.0,26.4*,0.2,21.9*
CCCCNC(=O)CN(Cc1ccco1)S(=O)(=O)c1ccc(C(C)=O)cc1,-5.9,4.6,10.5*,0.0,-2.1
CC(C)(C)NC(=S)NNC(=O)[C@H]1C[C@@H]1c1ccccc1,-6.7,-4.2,8.5*,-1.1,-0.8
C[C@H]1CNC(=O)c2c(C(=O)N3CCN(c4ccccc4)CC3)ncn21,.,.,.,-0.2,.
Cn1c(=O)c2nc(SCCO)n(C)c2n(C)c1=O,4.8,-3.0,8.4*,0.8,-3.0
O=C(COC(=O)c1ccc([N+](=O)[O-])s1)NCCc1ccccc1,-10.0,-6.2,25.5*,.,15.6*
CN(CC(=O)Nc1ccccc1Cl)C(=O)COC(=O)c1ccc([N+](=O)[O-])s1,-5.3,-10.6,12.3*,0.9,1.9
CC(=O)Nc1ccc2sn(-c3ccccc3)c(=O)c2c1,-15.5,8.9,9.8*,0.7,5.7*
O=C(Cc1cn(Cc2ccccc2)c2ccccc12)Nc1ccc(Nc2cccnc2)cc1,.,.,.,1.4,.
Cc1ccc2nc(SCCC#N)nc(C)c2c1,1.1,-0.4,-2.7,-1.0,.
COC(=O)c1ccc(NC(=O)C(C)Oc2ccccc2)cc1 (stereo unspecified),-8.5,-7.7,2.0,1.0,.
O=[N+]([O-])c1ccccc1-c1ccc(CN2CCN(c3ccccc3)CC2)o1,9.9,-8.9,-2.7,1.4,.
